Screening data (PubChem BioAssay)
A selection: hits, their analogues and other compounds. The true share with any hit is near 2.4%.
D2 PAM-1: HTS Assay for Positive Allosteric Modulators of the Human D2 Dopamine Receptor: Primary Screen for Potentiators; HEK293 T-REx D2, calcium flux, EC20 dopamine potentiation; potentiation, % at 10 µM; actives 0.34% (n = 340,000); AID 485347, 2010;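 active = potentiation over 3 SD above the plate norm, cut at about 30% in these data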; note: 0% is about no effect
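Using a no-wash calcium dye in inducible, force-coupled HEK293 Trex cells expressing D2, we tracked fluorescence each second for 180 s after compound, then for 180 s after EC20 dopamine to detect augmented signalling.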
D2 antagonist: HTS Assay for Allosteric Antagonists of the Human D2 Dopamine Receptor: Primary Screen for Antagonists; D(2) dopamine receptor (Homo sapiens), P14416; HEK293 TREx D2 cells, calcium flux, dopamine EC80; inhibition, % at 10 µM; actives 2% (n = 340,000); in the data active = inhibition above about 30%; inactive = below that, where a call was filed; note: 0% is about no effect
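Tetracycline-induced HEK293 T-REx cells expressing D2 force-coupled to calcium signalling were dye-loaded, exposed to compound for 180 s, then challenged with an EC80 of dopamine; calcium flux was followed kinetically for a further 180 s.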
D2 ag-1: Beta-Arrestin HTS for Positive Allosteric Modulators of the Human D2 Dopamine Receptor: Agonists; DiscoveRx PathHunter D2 beta-arrestin, luminescence, 90 min; 100% = 57 uM dopamine signal; actives 0.084% (n = 360,000); AID 624465, 2012; activation, % (concentration not given with the values); in the data active = activation above about 40%; inconclusive = between about 15% and that limit
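Agonist mode: compounds alone added to overnight-plated D2 PathHunter cells for 90 min at 37 C, with 57 uM final dopamine (EC100) defining full response. Beta-arrestin recruitment detected by chemiluminescent reagent, read after 1 h at ambient temperature.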
D2 ag-2: HTS Assay for Allosteric Agonists of the Human D2 Dopamine Receptor: Primary Screen for Agonists; D(2) dopamine receptor (Homo sapiens), P14416; HEK293 T-REx D2 cells, calcium flux agonist mode; activation, % at 2 µM; actives 0.53% (n = 340,000); AID 485358, 2010;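 active = activation over 3 SD above normal in the single-dose calcium agonist read, cut at about 30% in these data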; note: 0% is about no effect
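In this primary screen, compounds producing a positive calcium signal within 180 s of addition to tetracycline-induced, force-coupled HEK293 Trex D2 cells are flagged; cells are dye-loaded with a no-wash calcium kit beforehand.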
D2 PAM-2: Beta-Arrestin HTS for Positive Allosteric Modulators of the Human D2 Dopamine Receptor: Potentiators; actives 0.23% (n = 360,000); DiscoveRx D2 beta-arrestin cells, luminescence, 90 min; 100% = 57 uM dopamine signal; D(2) dopamine receptor (Homo sapiens), P14416; AID 624464, 2012; potentiation, % (no concentration beside the values); in the data active = potentiation above about 50%; inconclusive = mostly about 30% to 49%
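PathHunter D2 cells, attached overnight at 37 deg C, received compound in DMSO plus dopamine at EC20 (50 nM final) for 90 min at 37 deg C. Beta-arrestin recruitment was read as luminescence after 1 h with detection reagent at ambient temperature.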
D3 ag: qHTS of D3 Dopamine Receptor Agonist: D3 Dopamine Receptor B-arrestin Agonist Confirmatory Assay | shares compounds with D2 ag-2 | DiscoveRx D3 beta-arrestin cells, luminescence, 90 min | Potency, µM (highest dose often 76.9 µM), inactives show top-dose activation, actives largely listed as activators | actives 4% (n = 2,300) | AID 720506, 2013;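 note: potency is the fitted concentration of half-maximal effect; 100% = dopamine control response; nearly all actives have a fitted effect of over 70% in size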
Target sequence (P35462 whole entry, looked up): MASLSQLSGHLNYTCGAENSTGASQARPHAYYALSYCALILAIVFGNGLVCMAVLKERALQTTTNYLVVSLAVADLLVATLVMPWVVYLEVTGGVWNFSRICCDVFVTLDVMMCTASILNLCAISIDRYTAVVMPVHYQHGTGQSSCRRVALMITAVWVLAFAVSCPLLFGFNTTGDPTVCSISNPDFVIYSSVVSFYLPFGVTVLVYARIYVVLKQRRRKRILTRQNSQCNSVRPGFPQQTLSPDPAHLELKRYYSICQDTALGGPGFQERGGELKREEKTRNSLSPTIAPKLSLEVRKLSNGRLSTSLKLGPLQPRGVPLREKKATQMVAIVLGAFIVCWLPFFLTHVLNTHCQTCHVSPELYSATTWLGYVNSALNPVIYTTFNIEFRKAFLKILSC
D2 ag-3: qHTS of D3 Dopamine Receptor Agonist: D2 Dopamine Receptor B-arrestin Agonist Counterscreen | Potency, µM (doses to about 76.9 µM), without a hit: top-dose activation, most hits filed as activators | actives 5.9% (n = 2,300) | AID 720507, 2013 | DiscoveRx PathHunter D2 beta-arrestin, luminescence, 90 min; response scale: percent relative to full dopamine signal | shares compounds with D2 ag-2; note: potency is the fitted concentration of half-maximal effect; % of control where 0% means no effect; nearly all actives have a fitted effect of over 70% in size
Active calls of the source: *. Unless noted, calls come from the whole dose curve; as a rule, active = well fitted activation curve with a large enough effect; inconclusive = small, poorly fitted or top-dose-only effect; inactive = flat fitted curve, though single readings scatter.

CCOc1ccc2oc(=O)cc(CN3CCN(c4cc(C)ccc4C)CC3)c2c1 was read as D2 ag-2 0.4.
Screening COc1ccccc1CNC(=O)C1CCCN(c2nc3ccccc3n3cccc23)C1 (configuration not stated) returned D2 PAM-1 0.0 and D2 ag-2 1.1.
CC(=O)N1CCCc2cc(S(=O)(=O)N3CCN(c4ccccc4F)CC3)ccc21 was read as D2 PAM-1 -9.0 and D2 ag-2 0.6.
`Cc1ccc(C)c(NC(=O)c2cc(S(=O)(=O)N3CCCCCC3)ccc2F)c1` gave D2 PAM-1 13.3 and D2 ag-2 0.2.
Screening CCOC(=O)N1CCN(C(=O)c2ccc3ccccc3c2)CC1 returned D2 PAM-1 -4.4, D2 antagonist -1.0, D2 ag-1 -4.1, D2 ag-2 0.1 and D2 PAM-2 3.2.
`COc1ccc(-c2ccc3c(c2)c(C#Cc2ccsc2)c(-c2cc(OC)cc(OC)c2)n3C)cc1` gave D2 ag-1 3.2 and D2 PAM-2 -10.0.
Screening O=C(NC1CCCC1)c1ccc(CS(=O)(=O)Cc2ccccc2F)o1 returned D2 PAM-1 -8.7, D2 antagonist -5.6, D2 ag-1 2.2, D2 ag-2 0.2 and D2 PAM-2 -5.9.
`CC(NC(=O)CCCC1=NS(=O)(=O)c2ccccc2N1)c1ccccc1` (configuration not stated) gave D2 PAM-1 12.4 and D2 ag-2 10.0.
For COc1ccc(OC)c(NC(=O)CSc2ccnc(=O)[nH]2)c1 the results were D2 PAM-1 -0.6.
Cc1ccc(NC(=O)c2cccc(S(C)(=O)=O)c2)cc1 was read as D2 PAM-1 1.7, D2 antagonist -2.7, D2 ag-1 -2.4, D2 ag-2 1.0 and D2 PAM-2 -8.7.
For COc1c(O)c(O)c2oc(-c3ccccc3)cc(=O)c2c1OC the results were D2 PAM-1 13.8, D2 antagonist -4.7, D2 ag-1 7.6, D2 ag-2 -0.1 and D2 PAM-2 inconclusive.
For COC(=O)c1cc2sc(C)cc2n1Cc1ccc(Br)cc1F the results were D2 PAM-1 2.6.
Cc1ccc(OCCN2CCN(C(=O)CCC(=O)Nc3nnc(C(C)C)s3)CC2)cc1 was read as D2 PAM-1 8.1, D2 antagonist -5.1, D2 ag-1 2.7, D2 ag-2 0.0 and D2 PAM-2 -42.3.
OC(COc1ccc(Cl)cc1)CN1CCN(c2ccccc2)CC1 (configuration not stated) was read as D2 PAM-1 -25.1, D2 antagonist 71.4*, D2 ag-1 1.9, D2 ag-2 19.4, D2 PAM-2 -16.1, D3 ag inconclusive and D2 ag-3 2.4%.
CCCCNC(=O)c1cc(-c2ccc(OC)cc2)nc2n[nH]c(-c3cccc([N+](=O)[O-])c3)c12 was read as D2 PAM-1 -3.2 and D2 ag-2 0.2.
